# Assay results taken from PubChem BioAssay AID485273 (Sanford-Burnham Center for Chemical Genomics, 2010).
# Hit rate of the full screen: of about 330,000 compounds, about 1,500 (0.45%) were called active. This excerpt belongs to a sample that is enriched for actives. Unmarked numbers belong to inactive results. Cut-off read from the data, not from the text of the source: active = inhibition above about 45% (passing the limit was not always enough); inconclusive = no clear call, values can overlap the other calls.
# Molecular target: Ubiquitin-conjugating enzyme E2 N (Homo sapiens) (UniProt P61088)
# Sequence (P61088 whole entry, looked up): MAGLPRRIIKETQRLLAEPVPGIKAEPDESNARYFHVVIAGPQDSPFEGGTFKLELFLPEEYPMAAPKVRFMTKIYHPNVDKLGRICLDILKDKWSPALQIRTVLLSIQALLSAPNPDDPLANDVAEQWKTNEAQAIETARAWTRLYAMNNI
# Assay: blockers of UBC13 ubiquitin chain synthesis – biochemical, TR-FRET, uHTS, primary screen (AID 485273)
# Details: UBC13 polyubiquitin chain formation, at 20 µM, active compounds read high
row,SMILES,inhibition
1,CCOC(=O)CNC(=O)CN1C(=O)CCSc2ccccc21,8.8%
2,Cc1ccc(NC(=O)Cc2nnc(SCC(=O)Nc3nncs3)n2C)cc1,-2.3%
3,NC(N)=Nc1nc(-c2ccccc2)c2cc(Cl)ccc2n1,51.4% (active)
4,COc1ccccc1-c1sc2ccccc2c1-c1ccc(C(C)=O)cc1,47.4% (active)
5,COc1cc(CNCc2ccc(OC)c3ccccc23)cc(OC)c1OC,5.5%
6,CN(c1ccccn1)c1ncnc2[nH]ncc12,5.9%
7,CCCN1CCn2c3c(c4cc(Br)ccc42)CCCC31 (stereo not given),-1.1%
8,CCOC(=O)[C@@H]1[C@H]2COc3cc(OC)ccc3[C@H]2N2C(=O)N(c3ccc(F)cc3)C(=O)[C@]12C,53.6% (active)
9,Cc1ccccc1-n1cc(CNC(=O)C2CCC(=O)N(C3CC3)C2)cn1 (stereo not given),8.4%
10,CN(C)c1ccnc2sc3c(=O)n(Cc4ccccc4)cnc3c12,48% (active)
11,COc1cccc(/C=C2\Sc3ccc(C(=O)NCC4CCCO4)cc3N(C)C2=O)c1 (stereo not given),-7.4%
12,O=C(NNC(=S)Nc1ccccc1)c1cccc(S(=O)(=O)N2CCOCC2)c1,-21.6%
13,CC(C)(c1ccccc1)c1ccc(OCCN)cc1,16.7%
14,O=C(NCC(=O)N(Cc1cccs1)C(C(=O)NC1CCCCC1)c1ccco1)c1cccs1 (stereo not given),-5.1%
15,CCCc1cc(=S)n2c([nH]c3ccccc32)c1C#N,-11.8%
16,CCCS(=O)(=O)Nc1c(C(=O)O)[nH]c2ccccc12,8.6%
17,O=C(O)CC1(CC(=O)Nc2cccc(C(F)(F)F)c2)CCCC1,-1.1%
18,COc1ccccc1N1CCN(C(=O)c2cc(=O)c3cc(C)cc(C)c3o2)CC1,-5.8%
19,O=C1OC(OC(=O)c2ccccc2Br)C(N2CCOCC2)=C1Cl (stereo not given),15.6%
20,O=C(Nc1ccc(S(=O)(=O)Nc2nccs2)cc1)c1cc(-c2ccncc2)nc2ccccc12,-11.2%
21,CN1CCN(C(=O)CCc2nc(-c3ccc(Cl)cc3)no2)CC1,-0.3%
22,CCCCCn1c(=O)c(C(=O)OCC)c(Cl)c2ccccc21,5.7%
23,O=C(CCCCCN1C(=O)c2cccc3cccc(c23)C1=O)NCc1ccco1,57.4% (active)
24,Cn1c(C(=O)NCCCN2CCN(c3cccc(Cl)c3)CC2)cc2c(=O)n(C)c3ccccc3c21,49.9% (active)

row,SMILES,inhibition
1,COc1ccc(C(=O)C2CCCN(S(=O)(=O)c3cccc(C)c3)C2)c(C)c1 (stereo not given),-4.5%
2,COc1ccccc1C(=O)N1C(CC(=O)Nc2ccccc2C)C(=O)NC2CCCCC21 (stereo not given),-2.3%
3,O=C1CC(Cc2ccc(Cl)cc2)C(=O)N1c1cc(Cl)ccn1 (stereo not given),0%
4,Cn1c(C(=O)NCCc2ccsc2)cc2c(=O)n(C)c3ccccc3c21,20.8%
5,Cn1cc(Cl)c(C(=O)NNC(=S)Nc2cccc(Cl)c2)n1,-10.5%
6,c1ccc2c(CCN3CCNC[C@H]3Cc3cccc4ccccc34)cccc2c1,46.1% (active)
7,CCN(CC)C(=O)CC(c1ccc2c(c1)OCO2)c1c(OC)cc(OC)c2c(-c3ccccc3)cc(=O)oc12 (stereo not given),8.8%
8,CNC(=S)NNC(=O)c1ccc(N(C)C)cc1,-10.9%
9,O=C(CN1CCN(c2ccc(O)cc2)CC1)NC1CCCc2ccccc21 (stereo not given),7.1%
10,CNc1nc(Nc2ccc(C)c(Cl)c2)nc(N)c1[N+](=O)[O-],9.3%
11,CN(C(=O)COC(=O)c1cc(=O)[nH]c2ccccc12)C1CCCCC1,5.6%
12,OC(CNCCc1ccc(Cl)cc1Cl)COc1ccccc1 (stereo not given),23%
13,CN1CCC(CN)(N2CCN(c3ccccc3)CC2)CC1,57.8% (active)
14,COc1ccc2sc(N(CCCN(C)C)C(=O)c3ccc(S(=O)(=O)N(C)C4CCCCC4)cc3)nc2c1,15.5%
15,Cc1ccc(Nc2nc(N)nc(CN3CCN(Cc4ccccc4)CC3)n2)cc1Cl,8.9%
16,CCCC[C@@H]1CN=C(N)N1CCCC,-4.4%
17,COc1ccc(C(CNC(=O)c2ccc(S(=O)(=O)Nc3ccccc3C)cc2)N2CCOCC2)cc1 (stereo not given),-1.4%
18,c1ccc(-c2ccccc2OCCN2CCCCC2)cc1,5.8%
19,O=C(CNC(=O)Cc1ccccc1)NCC(=O)OCC(=O)c1ccccc1Cl,12%
20,CCn1c(SCC(=O)NCC2CCCO2)nc2ccccc21 (stereo not given),5.4%
21,Cc1cccc(CNS(=O)(=O)c2ccc(-c3cnc(C4CC4)o3)cc2)c1,-0.4%
22,COC(=O)c1ccc(CNC(=O)c2ccc3oc(C(C)C)nc3c2)cc1,-8.3%
23,CCOC(=O)c1ccc(Nc2cc3ccccc3c(=O)[nH]2)cc1,-38.5%
24,Cc1c(Cl)cnc(NC(=O)COC(=O)C2CCCC2)c1Cl,3.7%

row,SMILES,inhibition
1,CN(C(=O)CSc1nnc(-c2ccc(C(C)(C)C)cc2)n1C)C1CCS(=O)(=O)C1 (stereo not given),-4.3%
2,COc1ccc(NC(=O)c2sc3nc(C)nc(N4CCN(c5ccccn5)CC4)c3c2C)c(OC)c1,5.6%
3,O=C(CSc1ccc2nnc(-c3ccccc3)n2n1)N1CCCc2ccccc21,8.9%
4,CC(=O)c1ccc(NC(=O)c2sc3nc4n(c(=O)c3c2C)CCCCC4)cc1,-6.8%
5,COc1ccccc1C(=O)OCC(=O)NCCNC(=O)COC(=O)c1ccccc1OC,5.1%
6,CC(=O)NC(Cc1ccc(F)c(F)c1)C(=O)NC1CCN(c2nnnn2-c2ccccc2)CC1 (stereo not given),-5.3%
7,c1ccc(CCC2=NCCn3cccc32)cc1,-3.6%
8,COC(=O)c1cc(-c2cccs2)nc2ccccc12,45.2% (active)
9,O=C(Nn1cnnc1)c1cc(Cl)ccc1Cl,-7.5%
10,CC(C)(C)Oc1ccccc1Nc1nc(NCCO)nc(N2CCCC2)n1,8.7%
11,Cn1cc(S(=O)(=O)Nc2ccc(Cl)cc2Cl)c(=O)n(C)c1=O,-9.5%
12,COc1ccccc1NC(=O)CSc1nnc(-c2ccoc2C)n1CCc1ccccc1,94.2% (active)
13,CCOc1cc(C(C(=O)NCC2CCCO2)N(C(=O)Cn2nnc3ccccc32)c2cccc(OC)c2)ccc1O (stereo not given),4%
14,COc1ccc(N2CCN(C(=O)CNC(=O)c3ccc(C(C)(C)C)cc3)CC2)cc1,12.3%
15,CC[C@@H](C)[C@@H]1CN([C@@H](C)CN2CCC[C@H]2CN2C(N)=NC[C@H]2C(C)C)C(=N)N1CCc1ccc(Cl)c(Cl)c1,50.1% (active)
16,CCOCCCNS(=O)(=O)Cc1ccccc1,-13.7%
17,COc1ccc(C(CNC(=O)c2cccc(S(=O)(=O)Nc3ccccc3Cl)c2)N2CCOCC2)cc1 (stereo not given),2.8%
18,CCOc1ccc(/C=N/NC(N)=S)cc1,-0.6%
19,COc1cccc(N(C(=O)c2snc(C(N)=O)c2N)C(C(=O)NCC2CCCO2)c2c[nH]c3ccccc23)c1 (stereo not given),59.9% (active)
20,CCOC(=O)c1ccccc1NC(=O)COC(=O)C(Cc1c[nH]c2ccccc12)NC(C)=O (stereo not given),3.4%
21,C#CCOCCOCCOCCNc1nc(N2CCN(C(=O)C([C@@H](C)CC)n3cc(C(N)COC(=O)C(F)(F)F)nn3)CC2)nc(N2CCN(C(=O)[C@H](CCCCN)n3cc(C(N)CC(C)C)nn3)CC2)n1 (stereo not given in full),108% (active)
22,O=C(Nc1cccc(C(=O)NC2CC2)c1)c1ccc(F)c(S(=O)(=O)N2CCOCC2)c1,3.1%
23,Cc1cccc(Cn2cnc3c(N)c(C)c(C)cc32)c1,3.8%
24,CCN(CC)S(=O)(=O)c1ccc(NC(=O)c2cccnc2Cl)c(NC(=O)c2cccnc2Cl)c1,-5.6%

row,SMILES,inhibition
1,C=CCn1c(Oc2ccc(C(=O)OC)cc2)nc2c1c(=O)n(C)c(=O)n2C,-13%
2,CCCCOCCCNC(=O)c1ccccc1OCC,1.4%
3,CN(C)CCCN(C(=O)c1ccc(S(=O)(=O)N2CCCCCC2)cc1)c1nc2ccc(Br)cc2s1,67% (active)
4,O=C(Nc1ccccc1N1CCOCC1)c1ccc(OCc2cscn2)cc1,0.6%
5,Cc1cccc(-c2nc3ccc(C(=O)NCCN4CCN(C)CC4)cc3nc2-c2cccc(C)c2)c1,57.2% (active)
6,COc1ccc(C2=NN(c3nc4ccccc4s3)C(=O)C2)cc1,-13.1%
7,CCC1CCC/C1=N\NC(=O)c1ccc(Cl)cc1 (stereo not given),6.6%
8,Cn1c(=O)c2c(-c3cccc(Br)c3)c(C#N)c(N)nc2n(C)c1=O,-5.6%
9,CN(C)c1nc(N)nc(Cn2nnc(-c3ccc(C(F)(F)F)cc3)n2)n1,4%
10,CCNC(=O)CCc1nc(-c2ccc(C)cc2)no1,0.3%
11,CCN1CCN(CCNC(=O)c2ccc(/C=C3/Sc4ccccc4N(Cc4cccc(C)c4)C3=O)cc2)CC1,50.8% (active)
12,C#CCOCCOCCOCCNc1nc(N2CCN(C(=O)[C@H](Cc3ccc(O)cc3)n3cc(C(N)CC(C)C)nn3)CC2)nc(N2CCN(C(=O)[C@H](CCC(=O)O)n3cc(C(N)[C@H](C)CC)nn3)CC2)n1 (stereo not given in full),-7.8%
13,CCCN(C(=O)CSc1nnc(N)s1)c1c(N)n(Cc2ccccc2)c(=O)[nH]c1=O,0.1%
14,C#CCOCCOCCOCCNc1nc(N2CCN(C(=O)[C@H](CCCCN)n3cc([C@@H](N)C(C)CC)nn3)CC2)nc(N2CCN(C(=O)[C@H](Cc3ccc(O)cc3)n3cc([C@@H](N)C(C)CC)nn3)CC2)n1 (stereo not given in full),95.9% (active)
15,CN(C)CC(O)COc1ccc(C(C)(C)c2ccc(OCC(O)CN(C)C)cc2)cc1 (stereo not given),59.2% (active)
16,CN(CCc1ccccn1)C(=O)c1ccc(OC2CCN(Cc3ccccn3)CC2)cc1,1.2%
17,Oc1ccccc1-c1cc(-c2ccc(Cl)cc2)n[nH]1,14.2%
18,N[C@@H](Cc1ccccc1)C(=O)N1CCC(C(=O)NCC(=O)Nc2ccc(F)cc2)CC1,-7.5%
19,CCN(CC)CCN(C(=O)c1cccc([N+](=O)[O-])c1)c1nc2ccc(OC)cc2s1,-0.4%
20,COC(=O)[C@@H](Cc1ccccc1)NC(=O)NCCc1ccccc1,6.5%
21,COc1ccc(N2CCN(CCNC(=O)Nc3cc(Cl)ccc3Cl)CC2)cc1,5.5%
22,CCCCCCCCCCOC(=O)Cn1c(COc2ccc(C)cc2)[n+](C)c2ccccc21,44.2%
23,Cc1c(C(=O)Nc2ccccc2)sc2nc3n(c(=O)c12)CCCCC3,-3%
